Experimental data as given in PubChem BioAssay AID565 (University of Pittsburgh Molecular Library Screening Center, 2006).
In all, about 65,000 compounds went through this assay and about 1,200 (1.8%) were called active. Cut-off read from the data, not from the text of the source: active = inhibition above about 50%; inactive = the rest. The list comes from a sample in which actives are over-represented; it also holds similar structures and randomly drawn compounds.

Molecular target: Gag-Pol polyprotein (Human immunodeficiency virus type 1 group M subtype B (isolate HXB2)) (UniProt P04585)
Test: blockers of HIV-1 RNase H RNA/DNA cleavage – biochemical, fluorescence, primary screen (AID 565)
Settings: RT-RNase H RNA/DNA duplex cleavage, at 10 µM, hits give high values

Row | Compound | inhibition
1 | CCOC(=O)CSc1nc2sc3c(c2c(=O)[nH]1)CC(C)(C)OC3 | -2.48% (inactive)
2 | NC(=O)Cn1c(=O)oc2ccccc21 | 96.3% (active)
3 | CC1CCc2c(sc(NC(=O)c3ccc(Cn4cc(Br)cn4)o3)c2C(N)=O)C1 (stereo not drawn) | 88.6% (active)
4 | O=c1c2ccccc2nc(CSc2nnnn2-c2ccccc2)n1-c1ccccc1 | 52% (active)
5 | Cc1cc(=O)n2nc(N3CCCC(C(=O)NCCC4=CCCCC4)C3)sc2n1 (stereo not drawn) | -4.48% (inactive)
6 | Cc1ccc(OCCCC(=O)N2CCOCC2)c(C)c1 | -20.5% (inactive)
7 | CC1=C(C(=O)Nc2ccccc2)C(c2cccs2)C(C#N)=C(SCC#N)N1 (stereo not drawn) | 55.5% (active)
8 | Fc1ccc(-c2ccc(-c3nn4c(-c5ccco5)nnc4s3)o2)cc1 | 65.8% (active)
9 | CC(C)CNC(=O)C1CCCN(S(=O)(=O)c2ccc(-n3cnnn3)cc2)C1 (stereo not drawn) | 55.3% (active)
10 | CCOc1cccc(-c2nnc3sc(COc4ccc(OC)cc4)nn23)c1 | 1.27% (inactive)
11 | O=C(Cn1c(=S)nc2ccccn21)N1CCc2ccccc2C1 | -12.1% (inactive)
12 | COc1ccc(NC(=O)CN2CCN(S(=O)(=O)c3ccc(F)cc3)CC2)cc1Cl | -9.57% (inactive)
13 | c1ccc(CSc2nnc(-c3ccco3)c(-c3ccco3)n2)cc1 | 97% (active)
14 | CC(=O)c1c(N2CCOCC2)nc(=S)n(-c2cc(C)ccc2C)c1C | -1.2% (inactive)
15 | Cc1nnc(SCCCn2c(N3CCCCC3)nc3c2c(=O)[nH]c(=O)n3C)s1 | -3.25% (inactive)
16 | Cc1nn(-c2ccccc2)c(C)c1C(=O)OCC(=O)NC(=O)NC1CCCCC1 | 7.28% (inactive)
17 | Fc1ccc(OCc2nn3c(Cn4nnc5ccccc54)nnc3s2)cc1 | 77.8% (active)
18 | COc1ccc(CCNC(=O)CSc2nnc(CNC(=O)c3cccs3)o2)cc1OC | 4.42% (inactive)
19 | Cc1cccc(C(=O)Nc2ccc(CC(=O)O)cc2)c1 | -3.58% (inactive)
20 | COc1cc2[nH]c(=S)n(CCN3CCCCC3C)c(=O)c2cc1OC (stereo not drawn) | -11% (inactive)
21 | Cc1ccnc(N2CCC(C(=O)NC3CCCCCC3)CC2)n1 | -5.09% (inactive)
22 | COc1ccc(OC)c(NC(=O)Cn2c(=O)oc3ccccc32)c1 | -1.94% (inactive)
23 | COCc1cc(C)nc(Nc2cc(C)ccc2C)c1C#N | -17% (inactive)
24 | COc1ccc(C(=O)Nc2c(N)nc(SCC(=O)N3CCC(C)CC3)[nH]c2=O)cc1OC | -4.95% (inactive)
25 | Cc1cccc(-n2c(N)c(C(=O)N3CCN(C)CC3)sc2=S)c1 | 90.6% (active)

Row | Compound | inhibition
26 | CCCNS(=O)(=O)c1ccc2c(c1)CCCN2C(C)=O | -15.5% (inactive)
27 | O=c1nc2s/c(=C\c3ccco3)c(=O)n2nc1Cc1ccccc1 | 5.64% (inactive)
28 | CN1CCN(C(=O)C2C3C=CC(C3)C2C(=O)O)CC1 (stereo not drawn) | 0.5% (inactive)
29 | CCOCCCNC(=O)Cc1cc(=O)[nH]c(=O)[nH]1 | 5.5% (inactive)
30 | CN(C)Cc1c(O)ccc2occ(C(O)c3ccccc3)c12 (stereo not drawn) | 2.07% (inactive)
31 | CCCCCn1c(SCCC(C)C)nc2c1c(=O)[nH]c(=O)n2C | 54.8% (active)
32 | c1ccc(Cc2nn3c(Cn4cnc5ccccc54)nnc3s2)cc1 | 82.6% (active)
33 | O=C(CSC1=Nc2ccccc2C2=NC(c3ccccc3)C(=O)N12)NCC1CCCO1 (stereo not drawn) | 2.21% (inactive)
34 | COC(=O)c1cc(S(=O)(=O)NC2CCN(Cc3ccccc3)CC2)cn1C | -1.44% (inactive)
35 | COc1ccc(CCNc2ncnc3nc[nH]c23)cc1OC | -5.66% (inactive)
36 | Oc1ccc2nc(Cc3ccccc3)[nH]c2c1 | -7.13% (inactive)
37 | Cc1nc2nc(CSc3nc4ccccc4s3)cc(=O)n2[nH]1 | 4.18% (inactive)
38 | CCC(Sc1nncn1C)C(=O)Nc1nnc(-c2ccc(Cl)cc2)s1 (stereo not drawn) | -2.44% (inactive)
39 | CCC(C)NC(=O)C1CCC(=O)N1Cc1ccc(C)cc1 (stereo not drawn) | -9.01% (inactive)
40 | COC(=O)C1=C(C)NC2=C(C(=O)c3ccccc32)C1c1ccc(-c2ccc(C(=O)O)cc2)o1 (stereo not drawn) | 81.9% (active)
41 | COc1ccc(C(=O)NC(=O)CSc2nnc(-c3ccco3)n2-c2ccccc2)cc1 | -5.53% (inactive)
42 | OC1CN=C2Sc3ccccc3N2C1 (stereo not drawn) | -8.76% (inactive)
43 | NC(=O)C1CCN(C2OC(=O)c3ccccc32)CC1 (stereo not drawn) | 2.61% (inactive)
44 | CN1CCN(c2nc3c(c(=O)[nH]c(=O)n3C)n2Cc2cccc3ccccc23)CC1 | -0.99% (inactive)
45 | CN1CCC2(CC1)NC(=O)NC2=O | -0.41% (inactive)
46 | CCc1nnc(NC(=O)CSc2nnc(-c3ccncc3)n2Cc2ccccc2)s1 | -7.97% (inactive)
47 | CCOC(=O)Cn1c(N)c(C(=O)OC)sc1=S | 56.2% (active)
48 | CC1Oc2ccccc2N(Cc2cccnc2)C1=O (stereo not drawn) | -1.88% (inactive)
49 | COC(=O)c1ccc(OC(=O)c2nn(C)cc2Cl)c(OC)c1 | -6.66% (inactive)
50 | O=C(NC1CCCCC1)N1CCc2[nH]c3ccccc3c2C1 | -1.26% (inactive)

Row | Compound | inhibition
51 | C#CCN1C(=O)C(O)(CC(=O)c2cc(OC)ccc2OC)c2ccccc21 (stereo not drawn) | -25.6% (inactive)
52 | CCOc1ccccc1/C=c1\sc2nc(-c3ccco3)nn2c1=O | 33.7% (inactive)
53 | CCc1c(C)sc(NC(=O)c2ccc(Br)o2)c1C(=O)OC | -67.1% (inactive)
54 | N#Cc1ccc(COC(=O)Cn2nnc(-c3ccccc3)n2)cc1 | -12.9% (inactive)
55 | Cc1ccc(-c2nn(-c3ccccc3)cc2CN(Cc2ccccc2)C(=O)CCC(=O)O)o1 | 81.7% (active)
56 | O=C(NCCCN1CCN(Cc2ccccc2)CC1)C1CCN(S(=O)(=O)N2CCCC2)CC1 | -16.5% (inactive)
57 | CC(Oc1ccc(Cl)cc1)C(=O)Nc1ncccn1 (stereo not drawn) | -1.55% (inactive)
58 | O=P(O)(CP(=O)(c1ccccc1)c1ccccc1)c1ccccc1 | -16.3% (inactive)
59 | COc1ccc(-c2nn3c(-c4ccccc4)nnc3s2)cc1OC | -38.4% (inactive)
60 | COc1ccccc1NC(=O)c1ccc(C)s1 | -6.32% (inactive)
61 | Cc1csc(NC(=O)NC2(C(F)(F)F)Oc3ccccc3O2)n1 | 74.1% (active)
62 | CCOC(=O)CSc1nnc(-c2ccncc2)o1 | -9.52% (inactive)
63 | CCOC(=O)c1c(NC(=O)CSc2nnc(C)c(=O)[nH]2)sc2c1CCC2 | 2.54% (inactive)
64 | Cn1c(=O)[nH]c(=O)c2c1nc(N1CCCCCC1)n2CC(=O)c1ccccc1 | 1.85% (inactive)
65 | COCCCNC(=O)COc1cc(C)c(Cl)c(C)c1 | -96.5% (inactive)
66 | CC(=O)Nc1nonc1-c1nc2ccccc2n1Cc1ccccn1 | -10.2% (inactive)
67 | COc1cc(-c2nn3c(-c4cccc(C)c4)nnc3s2)cc(OC)c1OC | -7.33% (inactive)
68 | C/C(=C\C(=O)c1ccc(Br)cc1)N1CCCCC1 | -18.6% (inactive)
69 | CCc1ccccc1NC(=O)CSc1nnc([C@@H](NC(=O)OC(C)(C)C)C(C)C)o1 | -2.47% (inactive)
70 | Cc1ccc(C(=O)COc2cccc(NC(=O)c3ccco3)c2)cc1 | 9.47% (inactive)
71 | COC(=O)c1cccc(NC(=O)CSc2nc(C)cc(=O)[nH]2)c1 | -4.06% (inactive)
72 | Cc1nc(C)c(C(=O)Nc2ccc(C)c(F)c2)o1 | 31.9% (inactive)
73 | CCOC(=O)N1CCC(NC(=O)c2cnn3ccccc23)CC1 | -4.53% (inactive)
74 | CCOc1cccc(-n2nnnc2-c2ccc(OC)cc2)c1 | -27.8% (inactive)
75 | Cc1noc(NS(=O)(=O)c2ccc(N3CC(O)=C(c4ccccc4)C3=N)cc2)c1C | -3.39% (inactive)

Row | Compound | inhibition
76 | CC(Sc1nncn1C)C(=O)Nc1ccccc1-c1ccccc1 (stereo not drawn) | -1.62% (inactive)
77 | CCOC(=O)CNC(=O)c1nn(-c2cccc(OC)c2)c(=O)c2ccccc12 | -9.52% (inactive)
78 | COc1ccc(N2C(=O)CN=C2Nc2cccc(C)c2C)cc1OC | 93.2% (active)
79 | CCN(C(=O)CSc1ncn[nH]1)c1cccc2ccccc12 | -10.7% (inactive)
80 | CCCc1[nH]nc2c1C(c1ccc(OC)c(Cn3nc(C)c(Br)c3C)c1)C(C#N)=C(N)O2 (stereo not drawn) | 7.36% (inactive)
81 | CC1CCCN(C(=O)Cn2c(=O)oc3ccccc32)C1 (stereo not drawn) | 7.78% (inactive)
82 | CCCc1[nH]nc2c1C(C1CC=CCC1)C(C#N)=C(N)O2 (stereo not drawn) | -53.6% (inactive)
83 | Nc1cc(=O)nc(SCc2ccccc2)n1Cc1ccco1 | -80.9% (inactive)
84 | O=C(O)C1CCCN(S(=O)(=O)c2cccc3cccnc23)C1 (stereo not drawn) | -3.84% (inactive)
85 | COc1ccc(CCNC(=O)c2cc3sccc3n2C)cc1OC | -5.6% (inactive)
86 | COc1ccc(S(=O)(=O)NC2(C(F)(F)F)N=C3SCCN3C2=O)cc1 (stereo not drawn) | -21.6% (inactive)
87 | Cc1ccccc1NC(=O)c1ccccc1 | -3.87% (inactive)
88 | COc1ccc(NC(=O)c2ccc(OC)cc2)cc1 | 2.87% (inactive)
89 | CCOc1ccc(Nc2oc(Cc3ccccc3)nc2C#N)cc1 | -28.4% (inactive)
90 | Clc1ccc(C2CC(c3cccs3)n3ncnc3N2)cc1Cl (stereo not drawn) | -4.72% (inactive)
91 | CCOC(=O)CSc1nc2c(sc(=S)n2CCc2ccccc2)c(=O)n1Cc1ccco1 | 60.1% (active)
92 | CCOc1ccc(Cn2c(SCCCCC#N)nc3c2c(=O)n(C)c(=O)n3C)cc1OCC | 29.2% (inactive)
93 | COc1ccc(-c2n[nH]c(C)c2-c2ccc(OC)c(OC)c2)c(O)c1 | 3.91% (inactive)
94 | O=C(CN1CCOCC1)Nc1c(-c2ccccc2)c2cc(Br)ccc2[nH]c1=O | 9.93% (inactive)
95 | CCCCc1nc2ccccc2c(=O)n1NC(=O)c1c(O)c2cccc3c2n(c1=O)CC3 | 4.26% (inactive)
96 | CCOC(=O)c1c(NC(=O)CSc2nnc(Cc3csc(N)n3)n2C)sc(C)c1C | -19.7% (inactive)
97 | CCOC(=O)c1sc(=S)n2c1[nH]c(=O)c1ccc(C(=O)OC)cc12 | 93.6% (active)
98 | CCOc1cc(NC(=O)c2ccco2)c(OCC)cc1NC(=O)COc1ccccc1 | 52.4% (active)
